Assay outcomes (PubChem)
HCV inh: inhibitors of hepatitis C virus infection. Huh7.5.1 HCVcc-Cre infection, luciferase reporter, 44 h. Potency, µM (doses to about 41.8 µM), usual class: inhibitors. actives 3.4% (n = 340,000). AID 651820; active = well fitted inhibition curve with a large enough effect; inconclusive = small, poorly fitted or top-dose-only effect, or another doubt; inactive = no such curve, though single readings can be large or run the other way
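Cells seeded at 1,000/well and cultured 4 h, then compounds added followed by HCVcc-Cre virus (~0.5 moi). After 44 h further culture, luciferase substrate was added, plates held 15 min at room temperature, and luminescence read for 15 sec.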
Marburg entry inh: Marburg virus entry inhibition | Potency, µM (highest dose often 37.8 µM), usual class: inhibitors | AID 540276 | Marburg virus pseudotyped entry inhibition, cell reporter | actives 1.8% (n = 300,000); calls by dose curve; tested in HEK293 cells
HCMV antiviral: blocks human cytomegalovirus replication; HFF cells, HCMV-luciferase reporter, 72 h; active compounds read low; activity change, negative = inhibition, % at 57.5 µM; actives 4.5% (n = 410,000); in the data active = activity change below about -60%; inconclusive = no clear call, values can overlap the other calls; inactive = above about -39%
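Screen run at 2 compound doses on HFFs infected with reporter HCMV, MOI 1 PFU/cell. Luciferase activity from cell lysates at 72 h post infection gave inhibition relative to buffer-only and Salinomycin wells.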
SARS PLpro yeast: SARS-CoV PLP inhibition in yeast | S. cerevisiae expressing SARS-CoV PLpro, growth rescue | Potency, µM (titrated, usually from 32.9 µM), most hits filed as activators | actives 0.19% (n = 330,000) | AID 485353; calls by dose curve; also: nearly all actives have a fitted effect of over 55% in size
LASV entry inh: inhibitors of Lassa virus binding or cell entry. Lassa virus pseudotype entry inhibition, cell reporter. Potency, µM (top dose mostly 37.9 µM), actives largely listed as inhibitors. actives 1.2% (n = 300,000); calls by dose curve; tested in HEK293 cells; also: nearly all actives have a fitted effect of over 50% in size
FMDV inh: antivirals against foot and mouth disease virus. actives 1.2% (n = 410,000). FMDV antiviral cell-based qHTS. Potency, µM (top dose mostly 57.9 µM), most hits filed as inhibitors; calls by dose curve; tested in HEK293T cells; also: read-out not given here; nearly all actives have a fitted effect of over 45% in size
Large screens that a line does not name were inactive; ! = a repeat was not active. Shown are actives, neighbours in structure and some others; about 8% of the full set was active somewhere.

CCCCn1c(=O)c2oc3ccccc3c2n(Cc2ccc(OC)cc2)c1=O	HCMV antiviral inconclusive (no result: HCV inh, Marburg entry inh, SARS PLpro yeast)
CC1(C)CC(N2CCN(c3ccccc3)CC2)=CC(=[N+]2CCCC2)C1	HCV inh inconclusive, Marburg entry inh inconclusive, HCMV antiviral -98, LASV entry inh inconclusive (no result: FMDV inh)
CC(C)CO/N=C1/C[C@@H](O)[C@@H](O)[C@@H]2[C@@H]3C(=O)N(Cc4ccccc4)C(=O)[C@H]3CC[C@H]12	none (no result: HCV inh, HCMV antiviral, SARS PLpro yeast, LASV entry inh, FMDV inh)
CCn1ccc2cc(S(=O)(=O)N3CCCN(C(=O)NCCOC)CC3)ccc21	none (no result: HCV inh, Marburg entry inh, SARS PLpro yeast)
COc1ccc(NC(=O)c2cc3c(s2)CCC(C)C3)cc1S(=O)(=O)N1CCOCC1 (stereo not drawn)	HCV inh inconclusive, Marburg entry inh inconclusive, HCMV antiviral -100, LASV entry inh 23µM, FMDV inh 28µM
CC(C)(C)c1ccc(/C=N/NC(=S)NC2CCCCC2)cc1	HCV inh inconclusive, Marburg entry inh inconclusive, SARS PLpro yeast 20µM, LASV entry inh inconclusive
Cc1ccc(OCC(=O)Nc2ccc3nc(SCC(=O)N4CCOCC4)sc3c2)cc1C	FMDV inh inconclusive (no result: HCV inh, SARS PLpro yeast)
CCCCc1nn2c(=O)cc(COC(=O)c3ccc(NC(=O)C4CCCCC4)cc3)nc2s1	FMDV inh inconclusive (no result: HCV inh, Marburg entry inh, SARS PLpro yeast)
COc1ccc(NC(=O)c2ccccc2-c2ccc(C(F)(F)F)cc2)cc1S(=O)(=O)N1CCOCC1	HCMV antiviral -67, LASV entry inh inconclusive
CCOC(=O)Cn1c(=O)n(C2CCCCC2)c2nc(-c3ccc(OCC)cc3)nc(C(N)=O)c21	LASV entry inh inconclusive (no result: HCV inh, Marburg entry inh, SARS PLpro yeast)
CCOC(=O)c1c(NC(=O)/C=C/C(=O)O)sc(C)c1-c1ccc(C(C)(C)C)cc1	HCV inh inconclusive, Marburg entry inh 10µM, HCMV antiviral inconclusive, LASV entry inh inconclusive, FMDV inh 18µM
CC(=O)c1cccc(NC(=O)CSc2nc3ccccc3nc2Cc2ccc(F)cc2)c1	none (no result: HCV inh, Marburg entry inh, SARS PLpro yeast)
CNC(=S)n1cnc(N)n1	HCMV antiviral -64.7 (no result: Marburg entry inh, LASV entry inh)
CCOC(=O)c1cc(-c2ccccc2)nc2nc(N3CCCCC3)sc12	none
COc1ccc(COC(=O)C2=C(C)NC(=O)NC2c2ccc(O)cc2)cc1 (stereo not drawn)	none (no result: Marburg entry inh, LASV entry inh)
CCOC(=O)c1sc(NC(C)=O)cc1C	none (no result: Marburg entry inh, LASV entry inh)
Cc1ccc(C(CC(=O)Nc2cc(C)cc(C)c2)N2Cc3ccccc3C2=O)cc1 (stereo not drawn)	LASV entry inh inconclusive (no result: HCV inh, Marburg entry inh, SARS PLpro yeast)
COc1ccccc1N1C(=O)N(C(C)=O)C2C1Nc1ccccc1N2C (stereo not drawn)	HCV inh inconclusive, Marburg entry inh 11.6µM, LASV entry inh inconclusive (no result: FMDV inh)
Cc1[nH]c2ccccc2c1C(=O)CCl	HCV inh inconclusive, HCMV antiviral inconclusive, FMDV inh 25µM (no result: Marburg entry inh, LASV entry inh)
COc1ccc(NC(=O)COc2ccc(N(C)S(=O)(=O)c3ccc(Cl)cc3)cc2)cc1OC	HCV inh 0.63µM, Marburg entry inh inconclusive, HCMV antiviral -88, LASV entry inh inconclusive, FMDV inh 10µM
Clc1nc(-c2ccccc2)cc(-c2ccccc2)n1	HCV inh inconclusive, Marburg entry inh inconclusive
CCN(CC)S(=O)(=O)c1cccc(-c2nnc(SCCCC(=O)c3ccc(F)cc3)o2)c1	HCV inh inconclusive, Marburg entry inh 21µM!, LASV entry inh inconclusive, FMDV inh inconclusive
O=C(Nc1ccc(CN2CCOCC2)cc1)c1ccc(-c2ccc(Cl)cc2Cl)o1	HCV inh inconclusive, Marburg entry inh inconclusive, HCMV antiviral -65, FMDV inh inconclusive
Cc1ccc2nc(CN3CCN(C(=O)Nc4ccc(C)c(F)c4)CC3)oc2c1	none (no result: HCV inh, Marburg entry inh, SARS PLpro yeast)
CCOC(=O)c1c(N)sc(N)c1C(=O)OCC	SARS PLpro yeast inconclusive, FMDV inh 31.6µM
O=C(/C=C/c1cccc([N+](=O)[O-])c1)N1CCOCC1	Marburg entry inh inconclusive
CCOC(=O)c1c(Cc2cccc(Cl)c2)c[nH]c1C	HCMV antiviral -62
Cc1ccc(NC(=O)Nc2nnc(SCC(=O)N3CCCCC3)s2)cc1	HCMV antiviral -87 (no result: HCV inh, Marburg entry inh, SARS PLpro yeast)
COc1ccc(CCNC(=O)C2(c3cccs3)CCOCC2)cc1OC	none (no result: HCV inh, Marburg entry inh, SARS PLpro yeast)
CCc1ccccc1NC(=O)CN1C(=O)CCSc2ccc(S(=O)(=O)N3CCCC3)cc21	none (no result: HCV inh, Marburg entry inh, SARS PLpro yeast)
Cc1ccc(S(=O)(=O)N(C)c2ccc(C(=O)N3CCc4ccccc4C3)cc2)cc1	HCV inh inconclusive, Marburg entry inh inconclusive, LASV entry inh 11µM
O=C(CSc1ccc(Cl)cc1)Nc1ncccn1	none
CC1CCN(C(=S)NC(=O)c2ccco2)CC1	HCMV antiviral -68, LASV entry inh inconclusive
Cc1ccc(CSc2ncn(-c3ccccc3)n2)cc1	LASV entry inh inconclusive
N#CC1=C(N)C(C#N)(C#N)[C@H](c2ccoc2)[C@H]2CN(Cc3ccccc3)CC=C12	Marburg entry inh 6.3µM, HCMV antiviral inconclusive, FMDV inh inconclusive
CCOC(=O)c1cc2nc(-c3ccccc3)cc(C)n2n1	HCV inh inconclusive
N#Cc1ccsc1NC(=O)CCc1ccccc1	HCV inh inconclusive, Marburg entry inh inconclusive (no result: LASV entry inh)
CSc1ccccc1NC(=O)COC(=O)c1ccc(-n2nc(C)cc2C)cc1	HCMV antiviral -106.6
CC1CCCC(C)N1C(=O)COC(=O)C12CC3CC(CC(Cl)(C3)C1)C2 (stereo not drawn)	HCMV antiviral -63 (no result: Marburg entry inh, LASV entry inh)
COc1ccc(-n2c(=O)c3ccccc3c3ccccc3c2=O)c(OC)c1	FMDV inh inconclusive
CCCCn1c(N)c(N(CC)C(=O)c2cccs2)c(=O)[nH]c1=O	HCMV antiviral -60.5
N#Cc1c(NC2CCCCC2)nc(-c2ccco2)c2c1CCCC2	none (no result: HCMV antiviral)
CCN(CC)CCNC(=O)c1c(C)n(-c2ccccc2)c2cc(Br)c(OC)cc12	HCV inh inconclusive, Marburg entry inh inconclusive, LASV entry inh 7.3µM
COc1ccc(NC2c3ccccc3C(=O)N2c2ccccn2)cc1 (stereo not drawn)	HCMV antiviral -79.7 (no result: Marburg entry inh, LASV entry inh)
Cc1ccc(NC(=O)CC2(CC(=O)O)CCCC2)cc1	none
O=C(CCCn1c(=O)c2cccn2c2ccccc21)NCc1ccccc1Br	none (no result: HCV inh, Marburg entry inh, SARS PLpro yeast)
O=C(Nc1ccc(F)c(Cl)c1)C1Cc2ccccc2CN1S(=O)(=O)c1ccc(F)cc1 (stereo not drawn)	none (no result: HCV inh, SARS PLpro yeast)
O=C(CC(c1cccs1)N1Cc2ccccc2C1=O)Nc1cccc(F)c1 (stereo not drawn)	none (no result: HCV inh, Marburg entry inh, SARS PLpro yeast)
O=C(/C=C/c1ccc2c(c1)OCO2)c1c(O)n(CCc2ccccc2)c(=O)[nH]c1=O	HCMV antiviral -84.5, LASV entry inh inconclusive, FMDV inh 12.6µM
Cc1cc(O)c2c(C)c(CC(=O)NCc3ccccc3Cl)c(=O)oc2c1	none (no result: HCV inh, SARS PLpro yeast)
COc1ccc2c(c1)c(C(=O)CN1CCN(C)CC1)c(C)n2Cc1ccccc1	Marburg entry inh 20µM
